In PubChem BioAssay AID1903 (Southern Research Specialized Biocontainment Screening …, 2009):
Where “and” joins values, the source holds several entries; their conditions need not be identical. Equal entries are not always repeated. Out of some 310,000 compounds screened, about 1,200 (0.39%) were called active. No rule for the calls is given here. The list is a sample of the results. Measured potencies and affinities stand elsewhere.

Biological target: Large T antigen (Simian virus 40) (UniProt P03070)
Assay: TAg ATPase/helicase activity blockers – biochemical (AID 1903)
Details: SV40 large T antigen ATPase/helicase inhibition assay; at 20 µM; active compounds read high

Large T antigen (Simian virus 40), sequence (P03070 whole entry, looked up): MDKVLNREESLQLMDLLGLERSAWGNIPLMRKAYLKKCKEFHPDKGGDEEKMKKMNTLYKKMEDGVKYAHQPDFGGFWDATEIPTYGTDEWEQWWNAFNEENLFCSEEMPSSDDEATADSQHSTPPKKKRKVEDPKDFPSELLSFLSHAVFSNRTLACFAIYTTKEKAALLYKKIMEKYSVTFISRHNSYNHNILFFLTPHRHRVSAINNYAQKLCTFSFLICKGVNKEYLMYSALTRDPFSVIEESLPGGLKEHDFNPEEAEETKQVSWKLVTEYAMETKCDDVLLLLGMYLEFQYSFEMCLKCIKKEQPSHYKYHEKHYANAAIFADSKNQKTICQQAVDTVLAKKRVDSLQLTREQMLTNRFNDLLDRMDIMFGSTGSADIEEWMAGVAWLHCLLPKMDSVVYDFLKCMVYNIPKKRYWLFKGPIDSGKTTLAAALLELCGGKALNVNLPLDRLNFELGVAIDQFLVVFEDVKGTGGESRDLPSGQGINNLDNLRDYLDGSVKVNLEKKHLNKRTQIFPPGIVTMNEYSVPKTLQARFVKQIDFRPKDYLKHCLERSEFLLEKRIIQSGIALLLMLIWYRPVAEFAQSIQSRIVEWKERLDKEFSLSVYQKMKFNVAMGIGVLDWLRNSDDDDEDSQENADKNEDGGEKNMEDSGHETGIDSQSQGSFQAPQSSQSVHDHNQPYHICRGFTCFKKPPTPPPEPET

inhibition, inactive:
CC[C@H](C)[C@H](NC(N)=O)C(=O)Nc1ccc(NC(C)=O)cc1 9.4%, CCOC(=O)c1cnc(N)nc1C(F)(F)F -4.94%, O=C(COC(=O)c1ccc2c(c1)OCCO2)Nc1cc(S(=O)(=O)N2CCOCC2)ccc1Cl 12.3%, COCCn1c(N2CCCC2)nc2c1c(=O)[nH]c(=O)n2C 5.19%, Cc1ccc(-c2nnc(CCC(=O)N(C)Cc3nccs3)o2)s1 -8.55%, Nc1cccc(S(=O)(=O)c2ccc(N)c(N)c2)c1 25.5%, Nc1ccc(S(=O)(=O)c2ccc(N)c(N)c2)cc1 20.9%, O=C(c1cnn2c(C(F)F)cc(-c3ccccc3)nc12)N1CCCCC1c1cccnc1 (stereo unspecified) 1.99%, COc1ccc(NC(=O)c2ccc3c(c2)NC(=O)CO3)cc1OC -1.26%, Cc1ccccc1S(=O)(=O)Cc1ccc(C(=O)NC2CC2)o1 11.4%, CCC1=NN2C(=N)/C(=C/c3ccc(OS(=O)(=O)c4ccc(C)cc4)c(OC)c3)C(=O)N=C2S1 15.3%, COc1cc(/C=C2/C(=N)N3N=C(C)SC3=NC2=O)ccc1OS(=O)(=O)c1ccc(C)cc1 3.08%, COc1cc(/C=C2\SC(c3ccc(C)cc3)=NC2=O)ccc1O 23.4%, CCOc1cc(/C=C2/C(=N)N3N=C(CC)SC3=NC2=O)ccc1OC(=O)c1ccco1 1.88%, COc1cc(/C=C2\C(=N)N3N=C(S(C)(=O)=O)SC3=NC2=O)ccc1OS(=O)(=O)c1ccccc1 26.3%, CCC1=NN2C(=N)/C(=C\c3ccc(OCCOc4ccccc4)c(OC)c3)C(=O)N=C2S1 10.4%, CC(CCc1ccccc1)C(=O)NO (stereo unspecified) -1.59%, Cc1cc(NC(=O)c2cccc(S(=O)(=O)Nc3cccc(C(=O)O)c3)c2)no1 12.5%, CCOc1ccc(N2C(=O)CC(N3CCN(C(=O)CN4CCCC4)CC3)C2=O)cc1 (stereo unspecified) 15.8%, CN(C)CCN(C(=O)c1ccc(S(=O)(=O)N(C)C)cc1)c1nc2cc3c(cc2s1)OCCO3 3.41%, Cc1cccc(C(=O)N[C@H](C(=O)NCCc2ccc(S(N)(=O)=O)cc2)C(C)C)c1 9.44%, CCCC(c1nnnn1CS(=O)(=O)c1ccc(C)cc1)N1CCC(C(N)=O)CC1 (stereo unspecified) 1.94%, CCOc1ccc(NC(=O)CCn2ccnc2)cc1 2.19%, O=C(CCCCCN1C(=O)c2ccccc2C1=O)NCCc1nc2ccccc2[nH]1 5.03%, COc1ccc(Nc2nc(N3CCN(S(=O)(=O)N(C)C)CC3)nc3ccccc23)cc1 6.91%, COc1ccc(-c2nc(-c3cccs3)c(-c3cccs3)[nH]2)cc1OC 8.77%, COc1ccc(/C=N/Nc2nccnc2Cl)c(OC)c1 5.32%, Clc1nccnc1N/N=C/c1ccc(Br)cc1 0.07%, Oc1ccc(/C=N/Nc2cccc(Cl)n2)c(O)c1 21.8%, Oc1ccccc1/C=N/Nc1nccnc1Cl 0.02%, Fc1ccc(/C=N/Nc2nccnc2Cl)cc1 8.81%, Oc1ccc(/C=N/Nc2ccnc3cc(Cl)ccc23)c(O)c1 8.76%, Cc1cc(C)c(C)c(S(=O)(=O)N2CCSCC2)c1C 8.62%, N#Cc1c(NC(=O)COC(=O)c2ccc(F)cc2)sc2c1CCC2 1.58%, O=C(CSc1nc2c(cnn2-c2ccccc2)c(=O)[nH]1)N1CCCCC1 24.9%, COc1ccc(/C=C(\NC(=O)c2ccc(OC)cc2)C(=O)NC(CCSC)C(=O)O)cc1 (stereo unspecified) 9.06%, O=C(Nc1ccccc1)C1CCN(S(=O)(=O)c2ccc3c(c2)OCCO3)CC1 20.4%, CCCCn1c(SCC(N)=O)nnc1-c1ccco1 8.33%, NC(=O)CSc1nnc2ccc(-c3ccco3)nn12 16.6%, O=C(COc1cccnc1[N+](=O)[O-])c1c[nH]c2ccccc12 21.6%, Cc1cc(C)c(C(=O)COc2cccnc2[N+](=O)[O-])cc1C -4.61%, COc1ccc(C2OCC3(O)C(c4ccc(OC)c(OC)c4)OCC23)cc1OC (stereo unspecified) 4.9%, C/C(=N/NS(=O)(=O)c1ccccc1)c1c[nH]c2ccccc12 31.3%, CCN(CC)c1ccc(/C=N/NS(=O)(=O)c2cccc([N+](=O)[O-])c2)cc1 10.4%, O=[N+]([O-])c1cccc(/C=N/NS(=O)(=O)c2ccccc2)c1 9.33%, Cc1ccc(S(=O)(=O)N/N=C/c2ccccc2O)cc1[N+](=O)[O-] 12.5%, CN(C)c1ccc(/C=N/NS(=O)(=O)c2ccc(Br)cc2)cc1 24.5%, C/C(=N\NS(=O)(=O)c1ccc([N+](=O)[O-])cc1)c1c[nH]c2ccccc12 34%, COc1cc(/C=N/NS(=O)(=O)c2ccc(C)c([N+](=O)[O-])c2)cc([N+](=O)[O-])c1O 24.7%, COc1ccc(/C=N/NS(=O)(=O)c2ccccc2)cc1OC 13.2%, Cc1ccc(C(c2c(C)[nH][nH]c2=O)c2c(C)[nH][nH]c2=O)cc1[N+](=O)[O-] 20.9%, COC(=O)c1cccc(-n2c(C)cc(C=O)c2C)c1C 17.4%, NC(=O)C1CCN(C(=O)c2ccc(Oc3ccccc3)cc2)CC1 13.6%, COC(=O)c1c(S(N)(=O)=O)c2ccccc2n1C 21.9%, Nc1nccnc1C(=O)OCC(=O)N1CCN(S(=O)(=O)c2ccc(Cl)cc2)CC1 15.7%, CC1=NN(c2ccccc2)C(=O)C1N=Nc1ccc(C)cc1 (stereo unspecified) -3.33%, CC1=NN(c2ccccc2)C(=O)C1c1ccccc1 (stereo unspecified) 31.6%, CCOc1ccccc1NC(=O)COC(=O)CSc1ccc(Cl)cc1 -3.03%, COc1cccc(-c2nn(C)c3sc(C(=O)NCc4ccco4)cc23)c1 16.5%, CCn1c(-c2cc(OC)c(OC)c(OC)c2)n[nH]c1=S 8.67%, COc1cc(-c2nc(N)n[nH]2)cc(OC)c1OC 3.91%, O=C(CNC(=O)c1ccccc1)OCCCOC(=O)CNC(=O)c1ccccc1 8.32%, Cc1cc(C)c(C)c(S(=O)(=O)N2CCN(C(=O)c3ccco3)CC2)c1C 30.6%, Fc1ccc(-c2nc(-c3cccs3)[nH]c2-c2ccc(F)cc2)cc1 0.16%, O=C(O)c1ccc(-c2nc(-c3ccccc3)c(-c3ccccc3)[nH]2)cc1 13.6%, Cn1c(Cc2ccccc2)nnc1SCC(=O)NC1CC1 5.03%, Cc1cc(C)nc(SCSc2nc(C)cc(C)n2)n1 1.38%, Cc1cc(C)nc(SCCN(C)C)n1 21.5%, N#CC1=C(N)C2=CCCC[C@H]2[C@H](c2ccccc2)C1(C#N)C#N 10.5%, N#CC1=C(N)C2=CCCC[C@H]2[C@H](c2ccc(Br)cc2)C1(C#N)C#N 29.5%, COC(=O)C1=C(O)/C(=C\c2cc(C)n(-c3ccccc3C)c2C)N=C1C 21.4%, CCOC(=O)C1=C(O)/C(=C\c2cccs2)N=C1C 10.2%, CCOC(=O)C1=C(O)/C(=C\c2cccc(OC)c2)N=C1C 4.85%, COC(=O)C1=C(O)/C(=C\c2cc(C)n(-c3ccccc3F)c2C)N=C1C 8.75%, Cc1nc2ccccc2c(C)c1CC(=O)N(C)CC(=O)Nc1cccc(F)c1 6.37%, Cc1noc(C)c1C(=O)Nc1nc2ccc(Cl)cc2s1 13.7%, Cc1cc(C)nc(SCC(=O)N2CCCCC2)n1 24.1%, O=C1c2ccc3c4c(ccc(c24)C(=O)N1c1ccc(O)cc1)C(=O)N(c1ccc(O)cc1)C3=O 2.8%, O=C1CCCC(=O)N1c1ccc(O)cc1 12.2%, O=C(NC1CC1)C1=C[C@@H](c2ccccc2)C[C@@H](OCCCCO)O1 5.56%, COc1cc(/C=C(\C#N)C(=O)Nc2cccc(C(=O)O)c2)ccc1OCc1ccc(F)cc1 -17.7%, Cc1c(C(=O)NN)[nH]c2ccc([N+](=O)[O-])cc12 7.05%, CCOC(=O)C1(CCc2ccccc2)CCN(C(=O)c2cccc(C)n2)CC1 4.43%, CCc1nnc(NS(=O)(=O)c2ccc(NC(=O)c3cccc4ccccc34)cc2)s1 11.1%, CCc1nnc(NS(=O)(=O)c2ccc(NC(=O)c3cc4ccccc4oc3=O)cc2)s1 -3.35%, O=C(c1cc(-c2ccccc2Cl)nc2ccccc12)N1CCC1 8.29%, O=C1N/C(=N/S(=O)(=O)Cc2ccccc2)S/C1=C/c1ccc2c(c1)OCO2 22.1%, COc1ccc(C(=O)C[n+]2cccc(C(N)=O)c2)cc1 1.66%, Cc1cc(O)ccc1C1(c2ccc(O)cc2C)OC(=O)c2ccccc21 4.57%, O=C1OC(c2ccc(O)cc2)(c2ccc(O)cc2)c2ccccc21 9.29% and 0.77%, COCCNC(=O)c1c[nH]n2c(=O)cc(C3CCN(C(=O)OC(C)(C)C)CC3)nc12 6.9%, CCN1CCN(c2ccc(NC(=O)c3cccc(OCc4ccccc4)c3)cc2)CC1 8.98%, O=C1C2C3C=CC(CC3)C2C(=O)N1/N=C/c1ccc(O)cc1 (stereo unspecified) 22.8%, COc1cc(/C=N/N2C(=O)C3C4c5ccccc5C(c5ccccc54)C3C2=O)ccc1O (stereo unspecified) 19.2%, O=C1C2C3C=CC(CC3)C2C(=O)N1/N=C/c1ccccc1O (stereo unspecified) -0.603%, COc1ccccc1/C=N/N1C(=O)C2C3C=CC(CC3)C2C1=O (stereo unspecified) 5.91%
